Results from PubChem BioAssay (EPA / NIEHS).
Where “and” joins values, the source holds several entries; their conditions need not be identical. Equal values may be shown once. Some compounds were tested as several samples or in several runs, with calls that do not always agree. Calls of active or inactive are those of the source. The calls were made as follows: active = hit-call score of the fitted dose curve at least 0.9, where 1 is the maximum; inactive = score below 0.9.

Assays:
[1] = molecular target: Paired box protein Pax-6 (Homo sapiens) (UniProt P26367); assay: ATG_Pax6_CIS: Attagene CIS-FACTORIAL HepG2 Assay for human Paired Box 6 (PAX6) (AID 2282956); details: HepG2 CIS-FACTORIAL PAX6 reporter transcription, RNA readout; actives raise or lower the signal
Outline: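 DMSO-referenced bidirectional fits of reporter mRNA fluorescence; HepG2 with transient cis-promoter MRTUs, 24 h post-dose, RT-PCR plus capillary electrophoresis detection.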

[2] = ATG_PXRE_CIS: Attagene CIS-FACTORIAL HepG2 Assay for human Pregnane X Receptor Element (PXRE) (AID 2282957); details: HepG2 Attagene CIS-FACTORIAL PXRE reporter, mRNA; actives raise or lower the signal
Outline: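 Endogenous transcription factor activity in HepG2 was gauged through induction of reporter mRNA driven by a cis-regulating promoter element, sampled 24 h post-treatment. Activity was fitted in both directions against DMSO negative control.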

[3] = ATG_PPRE_CIS: Attagene CIS-FACTORIAL HepG2 Assay for human Peroxisome Proliferator-activated Response Element (PPRE) (AID 2282958); details: HepG2 PPRE cis-element reporter, Attagene transcription factor profiling; actives raise or lower the signal
Outline: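 Measured endpoint: PPRE-controlled reporter mRNA, detected by RT-PCR and capillary electrophoresis fluorescence, from transiently transfected HepG2 cells 24 h after dosing. Curves fitted in both directions using DMSO baseline.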

[4] = ATG_RORE_CIS: Attagene CIS-FACTORIAL HepG2 Assay for human RAR-related Orphan Receptor Element (RORE) (AID 2282959); details: HepG2 Attagene cis-factorial RORE reporter, mRNA; actives raise or lower the signal
Outline: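 Transiently transfected HepG2 reporter cells were treated 24 h. Reporter transcripts were detected by RT-PCR and capillary electrophoresis, with bidirectional fitting against DMSO.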

[5] = ATG_Sox_CIS: Attagene CIS-FACTORIAL HepG2 Assay for human SRY-box transcription factor (SOX) (AID 2282960); details: HepG2 Attagene cis-factorial SOX reporter, mRNA; actives raise or lower the signal
Outline: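 Gain- or loss-of-signal endpoint, fitted bidirectionally with DMSO as negative control. Based on reporter mRNA from transfected HepG2 cells harvested 24 h post-treatment and quantified via RT-PCR and capillary electrophoresis.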

[6] = molecular target: Transcription factor Sp1 (Homo sapiens) (UniProt P08047); assay: ATG_Sp1_CIS: Attagene CIS-FACTORIAL HepG2 Assay for human Specificity Protein 1 (Sp1) (AID 2282961); details: HepG2 Sp1 cis-reporter transcription, actives raise or lower the signal
Outline: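 Endpoint reflects endogenous Sp1 transcriptional activity, not an exogenous fusion protein: HepG2 cells with transfected cis-regulated reporters, 24 h dosing, RT-PCR/capillary electrophoresis mRNA read-out, DMSO-normalised bidirectional fit.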

[7] = ATG_SREBP_CIS: Attagene CIS-FACTORIAL HepG2 Assay for human Sterol Regulatory Element Binding (SREBP) (AID 2282962); details: HepG2 Attagene cis-factorial SREBP reporter, mRNA; actives raise or lower the signal
Outline: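 In this cis-format assay, HepG2 liver cells express reporters controlled by promoter elements responsive to native transcription factors. Exposure lasts 24 h; reporter mRNA fluorescence from capillary electrophoresis gives the signal, fitted bidirectionally against DMSO.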

[8] = molecular target: Signal transducer and activator of transcription 3 (Homo sapiens) (UniProt P40763); assay: ATG_STAT3_CIS: Attagene CIS-FACTORIAL HepG2 Assay for human Signal Transducer and Activator of Transcription 3 (STAT3) (AID 2282963); details: HepG2, Attagene cis-factorial STAT3 reporter transcription; actives raise or lower the signal
Outline: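 HepG2, MRTU-transfected, 24 h dosing. RNA → RT → PCR → FAM label → HpaI → CE. Bidirectional fit vs DMSO.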

[9] = ATG_TA_CIS: Attagene CIS-FACTORIAL HepG2 Assay for human TA Basal Promoter (AID 2282964); details: HepG2 Attagene CIS-factorial TA basal promoter reporter; actives raise or lower the signal
Outline: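 Background internal-marker endpoint from a 52-component HepG2 cis-reporter panel. Cells treated 24 h; reporter transcripts quantified via RT-PCR and CE fluorescence against DMSO baseline.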

[10] = ATG_TCF_b_cat_CIS: Attagene CIS-FACTORIAL HepG2 Assay for human T-Cell-Factor with beta-catenin (TCF/b-cat) (AID 2282965); details: HepG2 TCF/beta-catenin cis-reporter transcription, actives raise or lower the signal
Outline: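 Using capillary electrophoresis as the read-out, labelled reporter cDNA fragments from transiently transfected HepG2 were sized and quantified. Exposure lasted 24 hours; activity in either direction was referenced to DMSO.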

Measured: AC50

Sequence of Paired box protein Pax-6 (Homo sapiens) (P26367 whole entry, looked up): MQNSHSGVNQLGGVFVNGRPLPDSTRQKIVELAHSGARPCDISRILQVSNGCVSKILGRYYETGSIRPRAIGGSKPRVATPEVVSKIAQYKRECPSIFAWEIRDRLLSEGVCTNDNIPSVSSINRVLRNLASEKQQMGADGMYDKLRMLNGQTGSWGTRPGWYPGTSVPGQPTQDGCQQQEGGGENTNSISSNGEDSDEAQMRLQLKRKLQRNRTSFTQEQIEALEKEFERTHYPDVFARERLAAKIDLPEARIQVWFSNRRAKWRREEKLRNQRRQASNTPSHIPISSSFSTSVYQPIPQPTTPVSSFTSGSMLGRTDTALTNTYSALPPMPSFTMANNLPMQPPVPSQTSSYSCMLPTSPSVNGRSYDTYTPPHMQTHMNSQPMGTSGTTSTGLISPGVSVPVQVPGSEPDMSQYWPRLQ
Sequence of Transcription factor Sp1 (Homo sapiens) (P08047 whole entry, looked up, the tested form may be a part): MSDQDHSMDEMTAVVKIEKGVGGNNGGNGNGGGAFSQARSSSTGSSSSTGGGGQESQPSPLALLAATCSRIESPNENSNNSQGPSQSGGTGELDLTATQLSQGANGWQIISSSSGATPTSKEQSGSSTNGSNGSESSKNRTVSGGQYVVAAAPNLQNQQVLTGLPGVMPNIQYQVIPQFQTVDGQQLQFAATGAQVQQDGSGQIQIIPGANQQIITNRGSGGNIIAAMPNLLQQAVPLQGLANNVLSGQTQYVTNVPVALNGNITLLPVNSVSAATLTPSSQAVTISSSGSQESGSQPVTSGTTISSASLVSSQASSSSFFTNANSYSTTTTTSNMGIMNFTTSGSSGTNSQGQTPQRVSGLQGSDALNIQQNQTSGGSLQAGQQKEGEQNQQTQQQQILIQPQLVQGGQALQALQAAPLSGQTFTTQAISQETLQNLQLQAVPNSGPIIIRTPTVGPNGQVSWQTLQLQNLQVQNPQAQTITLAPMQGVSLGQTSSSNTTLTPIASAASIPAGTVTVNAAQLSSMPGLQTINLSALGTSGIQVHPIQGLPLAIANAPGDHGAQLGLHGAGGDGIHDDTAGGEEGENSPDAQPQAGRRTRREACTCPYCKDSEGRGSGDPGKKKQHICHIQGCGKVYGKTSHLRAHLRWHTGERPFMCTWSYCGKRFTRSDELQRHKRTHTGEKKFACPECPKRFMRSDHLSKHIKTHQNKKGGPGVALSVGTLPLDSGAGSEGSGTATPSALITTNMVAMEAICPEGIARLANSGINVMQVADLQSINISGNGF
Sequence of Signal transducer and activator of transcription 3 (Homo sapiens) (P40763 whole entry, looked up): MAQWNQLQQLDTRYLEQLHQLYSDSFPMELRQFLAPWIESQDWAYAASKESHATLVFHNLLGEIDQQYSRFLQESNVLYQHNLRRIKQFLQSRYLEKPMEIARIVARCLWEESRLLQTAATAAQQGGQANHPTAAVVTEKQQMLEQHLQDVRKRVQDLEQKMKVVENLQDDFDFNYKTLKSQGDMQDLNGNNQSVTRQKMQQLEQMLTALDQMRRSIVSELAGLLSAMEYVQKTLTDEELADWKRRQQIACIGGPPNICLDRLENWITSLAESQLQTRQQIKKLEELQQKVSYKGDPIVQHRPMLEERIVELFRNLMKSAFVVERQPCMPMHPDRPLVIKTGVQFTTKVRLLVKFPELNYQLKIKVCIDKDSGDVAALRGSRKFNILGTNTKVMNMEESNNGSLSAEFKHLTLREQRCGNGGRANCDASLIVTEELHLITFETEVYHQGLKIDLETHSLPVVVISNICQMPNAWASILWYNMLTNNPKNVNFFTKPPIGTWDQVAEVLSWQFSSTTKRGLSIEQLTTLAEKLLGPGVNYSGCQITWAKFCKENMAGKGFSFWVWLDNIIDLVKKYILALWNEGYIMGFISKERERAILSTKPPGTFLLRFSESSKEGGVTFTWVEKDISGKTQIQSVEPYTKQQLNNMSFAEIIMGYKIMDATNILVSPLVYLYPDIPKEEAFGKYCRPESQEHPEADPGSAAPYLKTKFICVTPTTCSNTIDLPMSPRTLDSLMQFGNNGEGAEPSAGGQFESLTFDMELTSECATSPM

O=C1O[C@H]([C@@H](O)CO)C(O)=C1O
active: [2] 184 µM and 54.4 µM
inactive: all other assays above

O=c1[nH]sc2ccccc12
active: [2] 51.7 µM | [5] 42.9 µM | [10] 44.4 µM
inactive: all other assays above

O=C1c2ccccc2C(=O)N1CCc1noc(-c2ccc(CN3CCCCCC3)s2)n1
active: [2] 2.09 µM
not listed: [3]
inactive: all other assays above

CC(C)(c1cc(Br)c(O)c(Br)c1)c1cc(Br)c(O)c(Br)c1
inactive: [8] | [9]
active: [1] 46 µM and 42.9 µM | [2] 7.93 µM and 8.01 µM | [5] 41.4 µM and 43.4 µM | [6] 39.3 µM and 31.9 µM | [7] 31.7 µM and 23 µM | [9] 23.2 µM

O=C(O)Cn1c(=O)n(Cc2ccc(Br)cc2F)c(=O)c2ccc(Cl)cc21
active: [2] 8.54 µM
not listed: [3]
inactive: all other assays above

CCOC(=O)O[C@H](C)OC(=O)c1ccc2c(c1)cc(C(=O)NC1CCN(C(C)C)CC1)n2Cc1cc(-c2ccc(Cl)s2)on1
active: [6] 60 µM | [7] 33 µM
inactive: all other assays above

CCO[Si](CCCNC(N)=O)(OCC)OCC
inactive: all assays above

OC12N=C(c3ccccc3)SC1Cc1cc(Cl)ccc12 (configuration not stated)
active: [2] 4.27 µM | [3] 0.0507 µM
inactive: all other assays above

O=C(O)Cc1cc(I)c(Oc2ccc(O)c(I)c2)c(I)c1
inactive: [1] | [5] | [6] | [7] | [8] | [9]
active: [2] 26.3 µM and 26.1 µM and 7.66 µM | [4] 34.9 µM [middle of 4 runs] | [7] 11.4 µM

CN1C(=O)CC[C@H]1c1cccnc1
not listed: [3]
inactive: all other assays above

CCN(Cc1cccc(S(=O)(=O)O)c1)c1ccc(C(=C2C=CC(=[N+](CC)Cc3cccc(S(=O)(=O)O)c3)C=C2)c2ccccc2S(=O)(=O)[O-])cc1
inactive: all assays above

NC(=O)c1nc(-c2cccc(-c3cc(F)ccc3OCC(F)(F)C(F)(F)F)c2)n[nH]1
inactive: [5] | [8]
active: [1] 24.3 µM | [2] 8.11 µM | [6] 16.9 µM | [7] 10.3 µM | [9] 43.7 µM | [10] 33 µM

Oc1ccc2ccccc2c1
not listed: [3] | [10]
inactive: all other assays above

O=C(Nc1ccc(Cl)cc1)Nc1ccc(Cl)c(Cl)c1
active: [2] 2.12 µM | [4] 4.17 µM
inactive: all other assays above

CC(C)(C)c1cc(/C=C2\SC(N)=NC2=O)cc(C(C)(C)C)c1O
active: [1] 14.5 µM | [2] 1.2 µM | [7] 18.2 µM | [10] 16.3 µM
not listed: [3]
inactive: all other assays above

CCN(CC)C(=O)c1cc(S(=O)(=O)Cc2ccccc2)c(N2CCC(c3ccccc3)CC2)cc1N(CC)CCN(C)C
active: [2] 0.126 µM | [7] 0.926 µM
inactive: all other assays above

CC[C@H](NC(=O)c1cc(F)ccc1NS(=O)(=O)c1cccc2cccnc12)c1ccccc1
active: [2] 0.0144 µM | [7] 27.1 µM
inactive: all other assays above

c1ccc2ccccc2c1
inactive: all assays above

CC1(C)NC(=O)N(c2ccc([N+](=O)[O-])c(C(F)(F)F)c2)C1=O
active: [2] 27.5 µM and 6.9 µM and 27.3 µM
not listed: [3] | [10]
inactive: all other assays above
